Shown are actives, neighbours in structure and some others; about 9.3% of the full set was active somewhere.
NPC1 promoter act = activates the NPC1 promoter; Huh7 NPC1 promoter luciferase reporter, 24 h; Potency, µM (titrated, usually from 9.22 µM), actives largely listed as activators; hit rate 2.4% among 320,000; also: nearly all actives have a fitted effect of over 60% in size
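Compounds in DMSO were transferred onto Huh7 NPC1-luciferase reporter cells pre-incubated 2 h; after 24 h at 37 °C, Amplite reagent was dispensed and luminescence recorded 10 min later.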
Rab9 prom act = activators of Rab9 promoter | Huh7 Rab9 promoter-luciferase reporter, luminescence, 24 h | Potency, µM (titrated, usually from 9.22 µM), actives largely listed as activators | hit rate 2.8% among 320,000 | AID 485297; also: nearly all actives have a fitted effect of over 60% in size
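Luminescence from Amplite-detected luciferase (10 minutes, ambient) reports Rab9 promoter activation. Before that, stable Rab9-luciferase Huh7 cells (1500/well, reduced-serum OP-MEM I plus 10% FBS) were exposed to compound for 24 hours at 37C.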
SMN2 splice up = SMN2 splice variant enhancement | HEK293 SMN2-luciferase splicing reporter, luminescence, 30-36 h | Potency, µM (top dose mostly 46.1 µM), hits mostly activators | hit rate 2.8% among 210,000; also: nearly all actives have a fitted effect of over 55% in size
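HEK293 cells carry an SMN2 […]–luciferase reporter in which exon 7 inclusion puts luciferase in frame. Cells were plated 10-12 h before compound addition, then incubated 30-36 h at 37C. ONE-Glo luminescence was read; sodium butyrate at 4.5 mM final served as control.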
FLuc counter = counter-screen for miR-21 project: firefly luciferase inhibitors or activators | P08659 | purified FLuc, Km substrates, luminescence inhibition | Potency, µM (doses to about 57.5 µM), actives largely listed as inhibitors | hit rate 6.9% among 360,000 | AID 588342; also: nearly all actives have a fitted effect of over 55% in size
Target sequence (P08659 whole entry, looked up): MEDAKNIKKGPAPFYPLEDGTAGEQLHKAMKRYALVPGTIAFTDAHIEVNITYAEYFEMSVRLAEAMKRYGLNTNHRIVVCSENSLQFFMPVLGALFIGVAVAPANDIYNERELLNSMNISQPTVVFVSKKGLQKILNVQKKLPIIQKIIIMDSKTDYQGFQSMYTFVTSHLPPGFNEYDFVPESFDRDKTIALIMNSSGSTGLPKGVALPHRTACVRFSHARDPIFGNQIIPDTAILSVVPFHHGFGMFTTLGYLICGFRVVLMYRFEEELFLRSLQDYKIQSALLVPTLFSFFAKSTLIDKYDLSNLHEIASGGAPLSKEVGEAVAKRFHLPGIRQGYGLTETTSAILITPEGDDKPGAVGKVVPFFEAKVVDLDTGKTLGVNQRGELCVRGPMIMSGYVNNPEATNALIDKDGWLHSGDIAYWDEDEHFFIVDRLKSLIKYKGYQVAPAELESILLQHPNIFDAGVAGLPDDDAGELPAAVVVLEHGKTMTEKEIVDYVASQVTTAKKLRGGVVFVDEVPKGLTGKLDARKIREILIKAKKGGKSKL
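Biochemical qHTS of compounds, final roughly 60 µM downward over six points, against 10 nM purified firefly luciferase using Km concentrations of substrates (10 uM D-luciferin, 10 uM ATP) in Tris acetate pH 7.5 buffer; luminescence output.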
ELG1 genotoxic = genotoxicity induction in ELG1-luciferase HEK293T cells | HEK293T ELG1-luciferase reporter, luminescence, 16 h | Potency, µM (top dose mostly 46 µM), usual class: activators | hit rate 1.3% among 330,000 | AID 504466; also: nearly all actives have a fitted effect of over 60% in size
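Genotoxic stress is detected as increased luminescence from luciferase-tagged ELG1 in HEK293T cells, measured with ONE-Glo after a 16 hr treatment at 37 °C.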
ELG1 repair inh = inhibitors of ELG1-dependent DNA repair in HEK293T cells; HEK293T ELG1-luciferase reporter, luminescence, 16 h; DNA damage induced by 5-fluorouridine; Potency, µM (highest dose often 46.1 µM), hits mostly inhibitors; hit rate 2.3% among 330,000; AID 504467; also: nearly all actives have a fitted effect of over 55% in size
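Luminescence from the luciferase reporter, measured 30 min after ONE-Glo reagent at room temperature, was the read-out. Beforehand, 2,000 cells per well were exposed for 16 hr at 37 °C to 5-fluorouridine together with compound or vehicle.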
Hits are given with their value; – = inactive; ? = inconclusive; · = no result given; [ ] = remark or other dose. Calls follow the shape of the dose curve; as a rule, active = well fitted curve in the direction sought with a large enough effect; inconclusive = small, poorly fitted or top-dose-only effect, or another doubt; inactive = no such curve, though single readings can be large; an effect the other way counts as inactive or inconclusive.

SMILES | NPC1 promoter act | Rab9 prom act | SMN2 splice up | FLuc counter | ELG1 genotoxic | ELG1 repair inh
CCOc1ccc(NC(=O)Nc2ccc(Cc3ccncc3)cc2)cc1 | – | – | · | – | – | –
C=CCOc1ccc(/C=C/C(=O)OCC(=O)N(C)CC(=O)Nc2ccccc2Cl)cc1 | – | – | · | ? | ? | –
CCC#CCOCC(=O)Nc1ccccc1 | · | · | – | · | · | ·
CC(C)(C)c1ccc(/C=C/C(=O)Nc2nncs2)cc1 | 0.79µM | 0.71µM | ? | 0.95µM | 2.6µM | ?
COc1ccc(OCC(=O)NC(Cc2c[nH]c3ccccc23)C(=O)O)cc1 (stereo unspecified) | · | · | – | – | · | ·
Cc1cc(C(=O)COC(=O)c2cnccn2)c(C)n1-c1ccc(Br)cc1 | · | · | · | · | – | –
CCNC(=O)/C(C#N)=C/c1c(N2CCOCC2)nc2ccccn2c1=O | – | – | – | – | – | –
Cc1ccc(NC(=O)c2ccc3c(O)c(S(=O)(=O)c4ccccc4)c(=O)[nH]c3c2)cc1Cl | · | · | · | 11µM | · | ·
O=C(CSc1ccc(-c2cccs2)nn1)N1CCCCCC1 | – | – | ? | ? | – | ?
FC(F)(F)c1nc(-c2cccs2)ncc1-c1nnnn1-c1ccc(Cl)cc1 | – | – | – | – | – | 21µM
O=C1C(Cl)=C(NS(=O)(=O)c2ccc([N+](=O)[O-])cc2)C(=O)c2ccccc21 | – | – | · | 26.9µM | – | 18.3µM
COc1cc(C)cc2oc(=O)c(CC(=O)N3CCN(C(=O)C4COc5ccccc5O4)CC3)c(C)c12 (stereo unspecified) | – | – | · | – | – | ?
COC(=O)c1cccc(NC(=O)c2ccc3c(c2)C(=O)N(C(C)(C)C)C3=O)c1 | ? | ? | · | 2.69µM | – | –
O=C(NCC1OCCc2ccccc21)c1cc(COc2ccc(F)cc2Cl)on1 (stereo unspecified) | – | – | · | – | – | –
Cn1nc(C(F)(F)F)c(-c2ccc(Br)cc2)c1NC(=O)CSCC(=O)O | – | – | · | – | – | –
Cn1c(=O)n(C)c2cc(NS(=O)(=O)c3ccc(C(C)(C)C)cc3)c(NCc3ccccc3)cc21 | · | · | 5.6µM | ? | · | ·
C[C@H](NC(=O)C1CCN(S(=O)(=O)c2ccccc2)CC1)C(=O)NCc1ccco1 | – | – | · | – | – | –
CC(C)(C)NC(=O)Nc1ccccc1C(N)=O | – | – | – | – | – | –
Cc1c(C)n(Cc2ccccc2)c2ccc(C(=O)OCCN(C)C)cc12 | – | – | · | 21µM | – | –
O=C(/C=C/c1ccc([N+](=O)[O-])cc1)/C=C/c1ccco1 | – | – | · | 4.26µM | – | ?
COC(=O)c1cc(NC(=O)Nc2ccccc2)ccc1Cl | – | – | ? | 15.1µM | – | ?
CCc1ccc2nc(N3CCN(C(=O)C(C)(C)C)CC3)sc2c1 | – | – | · | 15.1µM | – | –
COc1ccc(Cl)cc1S(=O)(=O)N1CCCC(C(=O)NCc2ccncc2)C1 (stereo unspecified) | – | – | · | – | – | –
O=C(Nc1cccc(F)c1)N1CC[C@@]2(CCCN(S(=O)(=O)c3ccccc3)C2)C1 | · | · | – | · | · | ·
Clc1cccc(Nc2nc(-c3ccncc3)nc3ccccc23)c1 | – | – | · | – | – | 2.6µM
SMILES | NPC1 promoter act | Rab9 prom act | SMN2 splice up | FLuc counter | ELG1 genotoxic | ELG1 repair inh
Cc1ccc(N=Cc2c(O)c3ccccc3oc2=O)cc1F | – | – | · | 1.69µM | – | –
Oc1ccc(-c2csc(-c3cccnc3)n2)cc1O | – | – | · | 17µM | ? | ?
CCOC(=O)C1=C(C)Nc2sc(C(=O)c3ccc(F)cc3)c(N)c2C1c1ccc(C(=O)OC)cc1 (stereo unspecified) | – | – | – | – | – | 5.2µM
CCOC(=O)C1CCCN(C(=O)CCc2nnc(-c3ccc(C(C)=O)s3)o2)C1 (stereo unspecified) | 2.5µM | 0.79µM | · | 11µM | 18µM | ?
Clc1ccc(-c2nnc(-c3cccc4ccccc34)o2)cc1Cl | – | ? | –[9.22 µM] | – | – | ?
Cc1cccc(-c2nsc(SCC(=O)NCc3ccco3)n2)c1 | – | – | – | ? | – | ?
N#CC1=C(N)N(c2ccc(F)cc2)C2=C(C1c1ccc(O)cc1)S(=O)(=O)CC2 (stereo unspecified) | – | – | – | 21.3µM | – | –
O=C(c1cc2c(s1)CCCCC2)N1CCN(c2ncccn2)CC1 | – | – | – | –[2.3 µM] | – | –

From PubChem
